Bioassay records as filed in PubChem BioAssay.
Rows were chosen to be rich in hits. Some 7.3% of all compounds tested hit in one or more screens of this group.
FLuc modulator: inhibits or activates purified firefly luciferase, miR-21 counter-screen; P08659; purified FLuc, Km substrates, luminescence inhibition; Potency, µM (series often up to 57.5 µM), without a hit: top-dose activity change, negative = inhibition, usual class: inhibitors; 6.9% of 360,000 active; AID 588342;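 further: plate controls were vehicle for no effect and reference inhibitor for full effect; nearly all actives have a fitted effect of over 55% in size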
Target sequence (P08659 whole entry, looked up): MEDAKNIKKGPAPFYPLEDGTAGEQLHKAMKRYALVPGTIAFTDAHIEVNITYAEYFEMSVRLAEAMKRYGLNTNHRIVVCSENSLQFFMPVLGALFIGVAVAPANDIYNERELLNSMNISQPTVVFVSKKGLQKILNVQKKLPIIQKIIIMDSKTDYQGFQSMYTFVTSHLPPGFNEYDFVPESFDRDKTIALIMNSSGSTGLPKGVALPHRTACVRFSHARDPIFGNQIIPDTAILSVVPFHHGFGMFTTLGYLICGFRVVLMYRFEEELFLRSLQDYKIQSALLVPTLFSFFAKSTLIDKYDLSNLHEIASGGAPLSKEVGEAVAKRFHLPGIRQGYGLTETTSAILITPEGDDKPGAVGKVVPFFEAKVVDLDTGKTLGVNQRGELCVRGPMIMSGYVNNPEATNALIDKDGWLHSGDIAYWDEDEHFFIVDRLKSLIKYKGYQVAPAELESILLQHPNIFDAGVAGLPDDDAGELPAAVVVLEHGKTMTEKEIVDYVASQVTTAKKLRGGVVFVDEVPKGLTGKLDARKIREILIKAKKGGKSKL
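Biochemical qHTS of compounds, final roughly 60 µM downward over six points, against 10 nM purified firefly luciferase using Km concentrations of substrates (10 uM D-luciferin, 10 uM ATP) in Tris acetate pH 7.5 buffer; luminescence output.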
SMN2 splice enh: SMN2 splice variant enhancement; HEK293 SMN2-luciferase splicing reporter, luminescence, 30-36 h; Potency, µM (series often up to 46.1 µM), for inactives: at the top dose activity change, positive = activation, usual class: activators; 2.8% of 210,000 active; AID 1458; further: % of control where 0% means no effect; nearly all actives have a fitted effect of over 55% in size
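HEK293 cells carry an SMN2 minigene-luciferase reporter in which exon 7 inclusion puts luciferase in frame. Cells were seeded at 2000 cells/well, attached for 10-12 hours, then exposed to compounds for 30-36 hours at 37C before ONE-Glo luminescence.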
ELG1 genotox: inducers of genotoxicity in HEK293T ELG1-luciferase cells; 1.3% of 330,000 active; AID 504466; Potency, µM (top dose mostly 46 µM), inactives show at the highest dose activity change, positive = activation, usual class: activators; HEK293T ELG1-luciferase reporter, luminescence, 16 h; further: % of control where 0% means no effect; nearly all actives have a fitted effect of over 60% in size
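Reporter readout depends on ELG1 protein level, which increases with genetic stress. After 16 hr compound exposure at 37 °C, luciferase activity was quantified using ONE-Glo.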
Rab9 promoter act: activators of Rab9 promoter; Huh7 Rab9 promoter-luciferase reporter, luminescence, 24 h; Potency, µM (series often up to 9.22 µM), without a hit: top-dose activation, negative = inhibition, most hits filed as activators; 2.8% of 320,000 active; AID 485297; further: % of control where 0% means no effect; nearly all actives have a fitted effect of over 60% in size
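Cell-based reporter: Huh7 stable for Rab9 promoter-driven luciferase, plated in reduced-serum medium with 10% FBS at 1500 cells/well, compound-treated 24 h at 37 °C, luminescence read after 10 min reagent.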
p53 reactivator: restores transcriptional activity of mutant p53. H1299 p53-A138V BP100-luciferase reporter, luminescence, 24 h. Potency, µM (titrated, usually from 92.2 µM), for the others: at the highest dose activity change, positive = activation, usual class: activators. 0.063% of 320,000 active; further: % of control where 0% means no effect; nearly all actives have a fitted effect of over 45% in size
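p53-null H1299 cells stably carrying temperature-sensitive p53-A138V and a BP100-luciferase reporter were pinned with compounds (4-point, 1:5 series) and held 24 hrs at 37 deg C. Luminescence was read 10 min after detection reagent.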
NPC1 promoter act: NPC1 promoter activation; 2.4% of 320,000 active; AID 485313; Huh7 NPC1 promoter luciferase reporter, 24 h; Potency, µM (titrated, usually from 9.22 µM), for inactives: at the top dose activation, actives largely listed as activators; further: % of control where 0% means no effect; nearly all actives have a fitted effect of over 60% in size
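Luminescence from an NPC1 promoter-driven luciferase reporter in stably transfected Huh7 cells was measured after 24 h compound treatment at 37 °C, followed by 10 min ambient incubation with luciferase detection reagent.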
An asterisk follows results filed as active; ? = inconclusive; / = no result shown; [ ] = remark or other dose. The call rests on the fitted dose curve; in most records, active means well fitted curve in the direction sought with a large enough effect; inconclusive means small, poorly fitted or top-dose-only effect, or another doubt; inactive means no such curve, though single readings can be large; an effect the other way counts as inactive or inconclusive. Potency means the concentration at half of the fitted maximal effect.

SMILES	FLuc modulator	SMN2 splice enh	ELG1 genotox	Rab9 promoter act	p53 reactivator	NPC1 promoter act
Cc1ccc2nc(NC(=O)CN3CCN(c4ccccn4)CC3)sc2c1	-9.3%	/	-10.2%	-2.3%	1.0%	0.7%
COc1ccc(NC(=O)c2ccc(OC(F)F)cc2)cc1Cl	2.69µM*	11.2µM*	?	2.51µM*	?	2µM*
Cc1ccc(CN2CCN(C3CCN(C(=O)Nc4ccc(C)cc4Cl)CC3)C(=O)C2=O)cc1	-3.4%	/	/	/	/	/
CCCc1cc2c(=O)c(-c3ccc4c(c3)OCCO4)coc2cc1OS(C)(=O)=O	5.36µM*	?	0.2%	3.16µM*	14.6%	?
C[C@H]1Cc2c(-c3ccccc3)nc3c(c2CO1)CN(C(=O)C1CCCCC1)CC3	/	7.5%[9.22 µM]	/	/	/	/
Brc1ccc(-c2nnc(SCCC3OCCCO3)o2)cc1	15.1µM*	25.8%	13.2%	22.6%	4.0%	24.3%
CCOC(=O)c1ccc(-c2ccc3[nH]c4ccccc4c(=O)c3c2)cc1F	0.536µM*	/	?	-3.1%	/	?
COc1ccccc1-c1noc(-c2ccccc2C(=O)NCc2ccco2)n1	19µM*	-8.1%	-10.4%	-4.2%	-4.6%	-4.3%
C[C@@H]1C[C@](C)(C(=O)c2ccc3c(c2)OCO3)C=C1c1ccc2c(c1)OCO2	/	-6.9%	/	/	/	/
Cc1ccc(CCNC(=O)c2ccc(CS(=O)(=O)c3ccc(Br)cc3)o2)cc1	0.8%	-8.0%	/	/	/	/
CCN(CC)c1ccc(N=Cc2ccccc2[N+](=O)[O-])cc1	3.79µM*	-22.4%	-7.3%	2.6%	?	-0.8%
CN(C)c1cnn(-c2ccccc2)c(=O)c1Cl	?	21.3%	15.9%	12.5%	?	13.4%
O=C(c1cc2cc(Br)ccc2o1)N1CCCC1	?	26.4%	?	?	15.3%	?
CCOc1ccc2nc(N3CCCC(C(=O)NCc4ccccc4OC)C3)sc2c1 (configuration not stated)	?	11.3%	/	/	/	/
COc1cccc(NC(=O)CCC(=O)N2Cc3ccccc3Oc3ncccc32)c1	-14.4%	/	/	/	/	/
O=C(N/N=C/c1cccs1)c1ccccn1	10.7µM*	25.1µM*	?	2.51µM*	?	3.55µM*
CCOC(=O)/C(C)=C1\NC(C)(C)Cc2ccccc21	3.9%	1.2%	0.4%	-0.3%	-2.0%	-4.9%
Cc1ccc(-c2nc3cc(NC(=O)C(C)C)ccc3o2)cc1	1.07µM*	0.562µM*	?	0.1µM*	21.7%	0.355µM*
CCCOc1cccc(C(=O)Nc2cccc(NC(=O)c3ccco3)c2)c1	16.9µM*	7.7%	-3.3%	-5.6%	3.7%	-3.4%
CS(=O)(=O)Nc1cccc(C2=NN(S(C)(=O)=O)C(c3ccc4c(c3)OCO4)C2)c1 (configuration not stated)	16.9µM*	11.2µM*	13.8%	?	?	16.5%
O=C(O)c1ccc2c(c1)C(=O)/C(=C\c1ccco1)C2=O	9.53µM*	3.0%	1.3%	0.2%	-5.9%	-1.1%
COc1ccccc1N(Cc1ccccc1)S(=O)(=O)c1cccc(C(=O)Nc2ncccc2C)c1	-0.6%	/	-2.7%	-2.9%	-12.2%	-1.8%
